This note sets out measurements from article PMC5540273 (PLoS ONE, 2017).

Holding throughout (conditions): concentration: 1 μM,replicates: in singlicate; n = 1
The subject of assay [1] is BMX.
The subject of assay [2] is BRAF.
Assay [3] has as its system T1, BRK.
T1 construct: gene PTK6

Assay [4] relates to BRSK1.
The subject of assay [5] is BRSK2.
For assay [6], the system named is BTK.
For assay [7], the system named is BUB1.
The subject of assay [8] is CAMK1B.
In assay [9] the test system is CAMK1D.
In assay [10] the test system is CAMK1G.
In assay [11] the test system is CAMK1.
Assay [12] deals with CAMK2A.
Assay [13] has as its system CAMK2B.
The test system of assay [14] is CAMK2D.
For assay [15], the system named is CAMK2G.
Assay [16] relates to CAMK4.
Assay [17] concerns CAMKK1.
Assay [18] relates to CAMKK2.
Assay [19] concerns CASK.
For assay [20], the system named is T2, CDC2L1.
T2 construct: gene CDK11B
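Also: KINOMEscan kinase panel screen.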

As to `CCOC(=O)N1CCC(n2cnc(-c3ccc(F)cc3)c2-c2ccnc(N)n2)CC1` [SB-219952], the “%Inh” value in assay [1] is on record as 13%; in [2] it was 14%; in assay [3], 0%; in assay [4], 0%; in [5], 19%; in assay [6], 32%. Also, the “%Inh” value in [7] worked out at 0%; in [8] it was 48%; in [9], 3%; in assay [10] it was 0%; in assay [11], 0%; in assay [12], 0%. Besides, the “%Inh” value in [13] is given as 0%; in assay [14], 0%; in assay [15], 8%; in [16] it was 12%; in assay [17], 0%; in assay [18], 0%. The “%Inh” value in [19] stood at 0%; in assay [20] it was 11%.
As for `COc1cccc(C2=C(Nc3cccc(Cl)c3)C(=O)NC2=O)c1` [SB-341556], the “%Inh” value stood at 24% in [1]; 0% in assay [2]; 19% in assay [3]; 11% in assay [4]; 2% in assay [5]; 0% in assay [6]. Besides, the “%Inh” value is given as 23% in assay [7]; 29% in assay [8]; 36% in [9]; 0% in [10]; 1% in assay [11]; 22% in [12]. Also, the “%Inh” value in assay [13] came to 0%; in assay [14], 14%; in assay [15], 27%; in [16], 0%; in assay [17], 3%; in assay [18], 4%. For the same compound, the results for the “%Inh” value in assay [19] and in assay [20] were 43% and 0%, respectively.
For `Cc1nnc(-c2ccc3occ(-c4ccc(S(C)=O)cc4)c3n2)o1` (centres unmarked), the “%Inh” value in assay [1], in [2], in assay [3], in assay [4], in assay [5] and in [6] was 0% throughout. In addition, the “%Inh” value came out at 0% in assay [7]; 0% in assay [8]; 17% in assay [9]; 3% in assay [10]; 3% in [11]; 0% in assay [12]. Further, the “%Inh” value in assay [13] is listed as 0%; in assay [14] it was 0%; in [15], 0%; in assay [16], 0%; in assay [17], 6%; in assay [18], 11%. Also, the “%Inh” value in [19] and in assay [20] was 0% in each case.
Take `O=C1NCCc2[nH]c(-c3ccncc3)cc21`: the “%Inh” value in [1] turned out to be 35%; in assay [2] it was 0%; in assay [3], 0%; in [4] it was 0%; in assay [5], 6%; in [6], 0%. The “%Inh” value in [7] was 20%; in [8] it was 1%; in [9], 11%; in [10] it was 0%; in assay [11] it was 13%; in assay [12] it was 9%. The “%Inh” value in [13] is 10%; in assay [14], 0%; in assay [15], 0%; in assay [16] it was 0%; in [17] it was 0%; in assay [18], 0%. In addition, the “%Inh” value in assay [19] and in [20] was 0% throughout.
Turning to `C[C@@H](Oc1cc(-n2cnc3ccc(-c4ccncc4)cc32)sc1C(N)=O)c1ccccc1Cl` [GSK483724], the “%Inh” value came to 27% in [1]; 8% in assay [2]; 25% in [3]; 24% in assay [4]; 20% in assay [5]; 0% in assay [6]. Besides, the “%Inh” value in assay [7] was 41%; in assay [8], 8%; in [9], 21%; in [10], 21%; in assay [11], 40%; in assay [12], 15%. For the same compound, the “%Inh” value is given as 0% in assay [13]; 31% in assay [14]; 37% in assay [15]; 0% in assay [16]; 34% in assay [17]; 59% in assay [18]. Also, the figures for the “%Inh” value in [19] and in assay [20] were 14% and 0%, respectively.
`OCCn1cc(-c2cnc3nnn(Cc4ccc5ncccc5c4)c3n2)cn1`: the “%Inh” value in [1] turned out to be 0%; in assay [2], 1%; in assay [3], 0%; in assay [4], 22%; in assay [5], 0%; in assay [6] it was 0%. The “%Inh” value in assay [7] is recorded as 0%; in assay [8], 0%; in assay [9], 4%; in assay [10], 0%; in [11], 0%; in [12], 0%. The “%Inh” value in assay [13], in assay [14], in assay [15], in assay [16], in assay [17] and in [18] was 0% each time. The “%Inh” value in assay [19] is given as 0%; in assay [20], 11%.
On to `Cl.Cl.NC[C@H](CC1CCCCC1)NC(=O)c1ccc(-c2ccnc3[nH]ccc23)s1` [GSK1581428], for which the “%Inh” value in assay [1] came out at 2%; in assay [2], 0%; in assay [3], 5%; in [4], 11%; in assay [5] it was 17%; in [6] it was 0%. Besides, the “%Inh” value in [7] turned out to be 44%; in assay [8], 0%; in [9], 36%; in assay [10], 9%; in assay [11], 37%; in assay [12] it was 0%. Moreover, the “%Inh” value is reported as 0% in [13]; 7% in assay [14]; 5% in assay [15]; 0% in assay [16]; 40% in assay [17]; 27% in assay [18]. Further, the figures for the “%Inh” value in assay [19] and in assay [20] were 4% and 0%, respectively.
Consider `Cn1ccc2ncnc(Oc3ccc(NC(=O)Nc4cc(C(C)(C)C)on4)c(Cl)c3)c21`, for which the “%Inh” value in assay [1] is on record as 33%; in assay [2], 76%; in assay [3], 10%; in assay [4] it was 8%; in [5], 0%; in assay [6], 0%. For the same compound, the “%Inh” value in assay [7] came out at 5%; in assay [8] it was 0%; in assay [9], 14%; in assay [10] it was 12%; in assay [11], 17%; in assay [12], 100%. The “%Inh” value in assay [13] worked out at 100%; in assay [14], 4%; in assay [15], 14%; in assay [16], 0%; in assay [17], 6%; in [18], 22%. The “%Inh” value in assay [19] and in assay [20] was 0% in each case.
As for `Cc1n[nH]c2cc(Nc3ccnc(Nc4cccc(CN5CCOCC5)c4)n3)ccc12` [GW682569], the “%Inh” value is 11% in [1]; 0% in [2]; 47% in [3]; 0% in assay [4]; 0% in [5]; 60% in [6]. Further, the “%Inh” value in assay [7] is listed as 36%; in assay [8], 37%; in [9], 26%; in assay [10], 1%; in assay [11], 43%; in [12], 0%. Besides, the “%Inh” value in assay [13] is reported as 0%; in [14], 5%; in [15], 0%; in assay [16] it was 0%; in [17] it was 21%; in assay [18], 13%. For the same compound, the “%Inh” value was determined as 0% in assay [19] and 7% in [20].
For `COc1cc2c(Nc3ccc(NC(=O)c4ccccc4)cc3)ncnc2cc1OCCCN1CCOCC1` [GSK301329], the “%Inh” value was determined as 7% in assay [1]; 0% in assay [2]; 77% in assay [3]; 20% in assay [4]; 0% in assay [5]; 0% in assay [6]. Moreover, the “%Inh” value was determined as 10% in assay [7]; 9% in assay [8]; 35% in [9]; 9% in assay [10]; 40% in assay [11]; 0% in assay [12]. The “%Inh” value is reported as 0% in assay [13]; 0% in [14]; 1% in assay [15]; 0% in assay [16]; 0% in assay [17]; 0% in assay [18]. For the same compound, the entries for the “%Inh” value in [19] and in [20] were 17% and 0%, respectively.
